Experimental data published in PubChem BioAssay AID1974 (The Scripps Research Institute Molecular Screening Center, 2009).
In all, about 300,000 compounds went through this assay and about 3,200 (1.1%) were called active.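 The calls were made as follows: active = inhibition above the campaign mean inhibition plus 3 SD (cut at about 35% in these data); inactive = the rest.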 The sample as a whole holds a higher share of actives than the screen did.

These compounds were tested against Glutathione S-transferase omega-1 (Homo sapiens) (UniProt P78417) (assay: inhibitors of recombinant GSTO1, primary screen, counter-screen for RBBP9 inhibitor project, biochemical, fluorescence polarization (AID 1974;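 also: 0% = GSTO1-1 with DMSO and 100% = wells lacking GSTO1-1 enzyme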)). Conditions: recombinant GSTO1, activity-based probe fluorescence polarization; at 5.96 µM; hits give high values.
Chain of Glutathione S-transferase omega-1 (Homo sapiens) (P78417 whole entry, looked up): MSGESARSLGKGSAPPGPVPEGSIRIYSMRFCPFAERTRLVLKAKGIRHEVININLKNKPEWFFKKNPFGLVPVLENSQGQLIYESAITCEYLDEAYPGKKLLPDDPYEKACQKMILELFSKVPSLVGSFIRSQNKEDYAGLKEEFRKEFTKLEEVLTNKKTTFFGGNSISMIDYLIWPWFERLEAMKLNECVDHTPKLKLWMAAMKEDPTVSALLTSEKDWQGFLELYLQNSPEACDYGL
`CCc1noc(C)c1C(=O)N1CCCSC1=Nc1ccccc1OC` was tested, and the inhibition was -0.08% (inactive).
`COC(=O)CCCC1=CC2=CC(=O)C(C)(OC(=O)c3cccs3)C(=O)C2=CN1CC(C)C` (centres undefined) was tested, and the inhibition was 19.4% (inactive).
In the case of `CC(C)CCN1CCN=C1N(C)C`, the inhibition is reported as -2.91% (inactive).
With `CC(C)(C)c1cc(C(=O)N/N=C/c2ccc([N+](=O)[O-])s2)n[nH]1` the inhibition was 37% (active).
`Cc1ccsc1/C=N/NC(=O)Cc1cc(=O)[nH][nH]1` was tested, and the inhibition was 37.2% (active).
For `COc1ccc(C(=O)NCC(=O)N/N=C/c2ccc([N+](=O)[O-])s2)cc1OC`, the inhibition was 27.8% (inactive).
With `CC[N+](C)(CC)CCC[n+]1c(-c2ccccc2)c2cc(N)ccc2c2ccc(N)cc21` the inhibition was 92.8% (active).
With `CCOC(=O)c1cc(Sc2ccccc2N)cc(C(=O)OCC)n1` the inhibition was 8.34% (inactive).
In the case of `CC(C)CN(C(=O)COC(=O)c1ccc(Cl)c(N)c1)c1c(N)n(Cc2ccccc2)c(=O)[nH]c1=O`, the inhibition is reported as 3.23% (inactive).
With `O=C(NCCN1CCOCC1)c1cc(-c2cccs2)nc2ccccc12` the inhibition was -2.35% (inactive).
`COC(=O)c1ccc(CSc2nnc(NC(C)C)s2)cc1` was tested, and the inhibition was -6.8% (inactive).
In the case of `COCCNC(=O)Nc1ccc2nc(-c3ccco3)c(-c3ccco3)nc2c1`, the inhibition is reported as 69.1% (active).
For `Cc1cc(=O)[nH]c(SCc2ccc(Cl)cc2)n1`, the inhibition was -4.37% (inactive).
For `CCc1nnc(NC(=O)CSc2nnc(Cc3ccccc3)n2-c2ccc(OC)cc2)s1`, the inhibition was -0.09% (inactive).
With `CCN(CC(=O)Nc1ccccc1C(F)(F)F)C(=O)CSCc1c(C)noc1C` the inhibition was -6.06% (inactive).
For `CC(NC(=O)c1ccccc1F)c1cccc2ccccc12` (centres undefined), the inhibition was 2.21% (inactive).
With `O=C1Nc2c(Br)cc(Br)cc2C1(O)N1CCOCC1` (centres undefined) the inhibition was 71.2% (active).
With `Cc1ccc(C(=O)N/N=C/c2sc(=O)n(Cc3cccc(C(=O)O)c3)c2Cl)cc1` the inhibition was 40.4% (active).
`Cc1cccc(C)c1NC(=O)CSc1ccc([N+](=O)[O-])cn1` was tested, and the inhibition was 5.11% (inactive).
For `Cc1cccc(N2CCN(c3ccc(NC(=O)/C=C\C(=O)O)cc3)CC2)c1`, the inhibition was 42.2% (active).
`CC/C(=N/Nc1ccccc1)c1cnnc(SC)n1` was tested, and the inhibition was 46.9% (active).
In the case of `O=C(N/N=C/c1c(Cl)[nH]c2ccccc12)c1sc2ccccc2c1Cl`, the inhibition is reported as -18.9% (inactive).
In the case of `Nc1ccccc1/C=N\N=C/c1ccccc1N`, the inhibition is reported as 8.02% (inactive).
For `CN(CC(=O)Nc1cccc(F)c1)C(=O)C1CSC2(C)CCC(=O)N12` (centres undefined), the inhibition was -10.9% (inactive).
With `O=C(c1cccnc1)N(c1cc2sc(=O)oc2c2ccccc12)S(=O)(=O)c1ccccc1` the inhibition was 66.5% (active).
For `CCOc1ccc(C(C)=O)cc1COC(=O)CN1C(=O)NC2(CCCC2)C1=O`, the inhibition was 10.1% (inactive).
For `O=C(Cc1cc(=O)[nH][nH]1)N/N=C/c1ccccc1[N+](=O)[O-]`, the inhibition was 49.5% (active).
With `Cc1nc2nc(C)c(CCC(=O)N3CCN(c4ccccc4)CC3)c(C)n2n1` the inhibition was 8.27% (inactive).
In the case of `CC(=O)CC(CC(=O)NC1CCCCC1)c1ccccc1` (centres undefined), the inhibition is reported as 5.92% (inactive).
For `CCCS(=O)(=O)Nc1c(C(=O)O)[nH]c2ccccc12`, the inhibition was 0.73% (inactive).
With `O=c1oc2ccccc2cc1-c1csc(Nc2ccc(O)cc2)n1` the inhibition was 5.73% (inactive).
With `COc1ccccc1CCC(=O)OCC(=O)N1CCN(S(=O)(=O)c2ccc(C)cc2C)CC1` the inhibition was 8.7% (inactive).
For `CCOc1ccc(/C=C/C(=O)N(CC)CC(=O)NCc2cccs2)cc1OC`, the inhibition was 19.7% (inactive).
For `CCN(CC)CCn1c2c(c(SCC(=O)Nc3nc4ccccc4s3)nc1=O)CCCC2`, the inhibition was -6.43% (inactive).
In the case of `Cc1cc(C(=O)N/N=C/c2ccc(O)c([N+](=O)[O-])c2)c(C)n1-c1ccc(F)cc1`, the inhibition is reported as 23.2% (inactive).
`Cc1c(CC(=O)N2CCN(C(=O)C3COc4ccccc4O3)CC2)c(=O)oc2c(O)c(O)ccc12` (centres undefined) was tested, and the inhibition was 45.1% (active).
In the case of `Cc1ccc(NC(=O)C(C)OC(=O)Cc2c[nH]c3ccccc23)cc1S(=O)(=O)N1CCOCC1` (centres undefined), the inhibition is reported as 11.7% (inactive).
`Cc1ccc(C)c(-c2nnc(NC(=O)CS(=O)(=O)c3ccccc3)o2)c1` was tested, and the inhibition was 9.44% (inactive).
`Cc1ccc(C(=O)N/N=C/c2cccc3ccccc23)cn1` was tested, and the inhibition was 0.98% (inactive).
With `O=C(Nc1ccccc1)O/N=C1\CCCCC1c1ccc([N+](=O)[O-])cc1[N+](=O)[O-]` (centres undefined) the inhibition was -4.23% (inactive).
`Cc1nn(CC(=O)Nc2nc3ccccc3s2)c(C)c1[N+](=O)[O-]` was tested, and the inhibition was 11.3% (inactive).
With `COc1cccc(NC(C)=[N+](C)CCNS(=O)(=O)c2ccc(Cl)cc2)c1` the inhibition was 8.66% (inactive).
`COCCn1c(SC(C)C(=O)NC2CC2)nnc1-c1cccc(C)c1` (centres undefined) was tested, and the inhibition was 12.9% (inactive).
In the case of `COc1ccc(N=C(C)c2sc3ccccc3c2O)cc1`, the inhibition is reported as 3.42% (inactive).
`C[n+]1ccccc1C1CCCC/C1=N\Nc1ccc([N+](=O)[O-])cc1[N+](=O)[O-]` (centres undefined) was tested, and the inhibition was 45.5% (active).
`O=[N+]([O-])c1ccccc1NCc1ccc(Cl)cc1` was tested, and the inhibition was 1.08% (inactive).
With `COc1ccc(-c2c(NC(=O)c3ccco3)oc3ccc(Cl)cc3c2=O)cc1` the inhibition was -7.76% (inactive).
In the case of `Cc1coc2c(O)cc3c(c12)OC1(N2CCCCC2)C(=O)NCCCC31` (centres undefined), the inhibition is reported as 74.4% (active).
With `COC(=O)CCCC1=CC2=CC(=O)C(C)(OC(=O)c3cccs3)C(=O)C2=CN1c1cccc(C#N)c1` (centres undefined) the inhibition was 10.6% (inactive).
`O=C(c1cc(-c2ccc(Cl)s2)nc2ccccc12)N1CCOCC1` was tested, and the inhibition was -12.9% (inactive).
`CCOC(=O)/C=C/c1ccc(C(F)(F)F)cc1S(=O)(=O)NC(C)(C)C` was tested, and the inhibition was -1.78% (inactive).
`COc1ccc(S(=O)(=O)N2CCOCC2)cc1NC(=O)COc1ccccc1` was tested, and the inhibition was 13.6% (inactive).
In the case of `O=C(N/N=C/c1c[nH]c2ccccc12)c1cc2ccccc2o1`, the inhibition is reported as -5.04% (inactive).
With `COc1ccc2oc(=O)c(C(=O)NCc3ccccn3)cc2c1` the inhibition was 3.7% (inactive).
With `N#CC1=C(N)C(C#N)(C#N)[C@H](c2ccsc2)[C@H]2COCC=C12` the inhibition was 10.3% (inactive).
`Cc1noc(C)c1C(=O)N1CCOCC1` was tested, and the inhibition was -8.26% (inactive).
`COc1ccc(N(C(=O)c2cccnc2)S(=O)(=O)c2ccc3c(c2)n(C)c(=O)n3C)cc1` was tested, and the inhibition was 9.41% (inactive).
For `Cc1nc2ccccc2c(=O)n1-c1ccc(NS(=O)(=O)c2ccc(F)cc2F)cc1`, the inhibition was -1.88% (inactive).
For `CCOc1ccc(C(c2c(C)[nH][nH]c2=O)c2c(C)[nH][nH]c2=O)cc1OCC`, the inhibition was 23.6% (inactive).
`COC(=O)c1cccc(NC(=O)CN2CCC(NC(=O)c3cc(OC)c(OC)c(OC)c3)CC2)c1` was tested, and the inhibition was 48.5% (active).
`CC(Sc1nn(-c2ccc(Cl)cc2)c(=S)s1)C(=O)NCC1CCCO1` (centres undefined) was tested, and the inhibition was -4.24% (inactive).
For `CCCCCCSc1ccc([C@@H]2[C@@H]3C(=O)N(CC)C(=O)[C@@H]3[C@]3(C(=O)OC)CCCCN23)cc1OC`, the inhibition was -5.28% (inactive).
In the case of `COc1cccc(CC(=O)Nc2nc(-c3ccc(OC)c(OC)c3)cs2)c1`, the inhibition is reported as -14.6% (inactive).
With `Cc1[nH][nH]c(=O)c1C(c1ccc2c(c1)OCO2)c1c(C)[nH][nH]c1=O` the inhibition was 17.4% (inactive).
`CN(C)c1ccc(N/C=C/C(=O)C(F)(F)F)cc1` was tested, and the inhibition was 57.6% (active).
`O=C(CN1C(=O)NC2(CCCC2)C1=O)OCCOc1ccc(F)cc1` was tested, and the inhibition was 8.87% (inactive).
For `COC(=O)c1ccc2ccccc2c1OC1OC(CO)C(O)C(O)C1NC(C)=O` (centres undefined), the inhibition was 2.04% (inactive).
With `CN1c2ccc(C=O)c3c(C=O)ccc(c23)N(C)C1(C)C` the inhibition was 72.9% (active).
For `Cc1c(-c2cccc(Cl)c2)nc2ccccc2c1C(=O)OCC(=O)N(C)C1CCS(=O)(=O)C1` (centres undefined), the inhibition was -6.81% (inactive).
`CCN(CC(=O)Nc1c(F)cccc1F)C(=O)CN1c2cccc3cccc(c23)S1(=O)=O` was tested, and the inhibition was 0.89% (inactive).
In the case of `CCOc1ccc(/C=C/C(=O)OCC(=O)c2ccccc2OC)cc1OC`, the inhibition is reported as -2.58% (inactive).
`CN1C(C(=O)NCc2ccco2)CC2Cn3c(nc4ccccc43)C21` (centres undefined) was tested, and the inhibition was 6.49% (inactive).
For `Cc1c(C)n2c(SCC(=O)N3CCCC3)nnc2[nH]c1=O`, the inhibition was 4.38% (inactive).
In the case of `CC(=O)c1c(C)[nH]c(C(=O)N2CCN(S(=O)(=O)c3ccc(F)c(F)c3)CC2)c1C`, the inhibition is reported as 16.8% (inactive).
With `CCOC(=O)[C@H]1[C@H]2COc3ccc(OC)cc3[C@@H]2N2C(=O)c3ccc(F)cc3NC(=O)[C@@]12C` the inhibition was 8.55% (inactive).
In the case of `COc1ccc(COC(=O)NC(C(=O)O)c2ccccc2)cc1` (centres undefined), the inhibition is reported as 8.98% (inactive).
`CC(C)(C)c1ccc(C(=O)NCCn2c(N)c(C#N)c3nc4ccccc4nc32)cc1` was tested, and the inhibition was 6.36% (inactive).
With `OCC[C@H]1C[C@@H](O)[C@H](O)[C@@]2(OCCc3ccccc32)O1` the inhibition was 7.38% (inactive).
With `O=[N+]([O-])c1ccc(Sc2n[nH]c(-c3ccco3)n2)nc1` the inhibition was 5.75% (inactive).
With `CC(OC(=O)CNC(=O)c1ccco1)C(=O)Nc1ccc(Cl)cn1` (centres undefined) the inhibition was 1.63% (inactive).
`CN(C)CCN(C(=O)CN1C(=O)c2ccccc2C1=O)c1nc2cc3c(cc2s1)OCCO3` was tested, and the inhibition was 1.93% (inactive).
`O=C(OCC(=O)N1CCCC1=O)c1cc(S(=O)(=O)N2CCOCC2)ccc1Cl` was tested, and the inhibition was 82% (active).
For `CC(C)(C)n1nc(Cc2cccc3ccccc23)c(C#N)c1N`, the inhibition was 26.1% (inactive).
For `CC1(C)CC(=O)c2ccc(O)cc2O1`, the inhibition was 8.19% (inactive).
With `O=C(NCCCc1ccccc1)C1CCC(=O)N(CCc2ccc(Cl)cc2)C1` (centres undefined) the inhibition was -1.06% (inactive).
With `COc1ccc(N2CCN(C(=O)CCNC(=O)c3ccc(Br)cc3)CC2)cc1` the inhibition was -8.57% (inactive).
In the case of `Cc1cc(C)n2nc(C(=O)OC(C)C(=O)c3cc(C)c(C)cc3C)nc2n1` (centres undefined), the inhibition is reported as 3.12% (inactive).
With `NC(=O)CSc1nnc(NC(=O)c2ccc3ccccc3c2)s1` the inhibition was -7.13% (inactive).
In the case of `CC1(C)Cc2ccccc2-c2nc(CN3CCOCC3)[nH]c(=O)c21`, the inhibition is reported as -0.05% (inactive).
